In all, about 53,000 sequences went through this assay and about 3,700 (7%) were called active. The full list was thinned out, with actives kept by preference. Unmarked numbers belong to inactive results.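 Rule for the calls: active = gene knockdowns whose robust z-score for IL-1 alpha signal is at least 2 or at most -2, so actives lie on both sides; inactive = the rest.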

This assay can be described thus: Components of the Cytosolic LPS Sensing Pathway: Gene Identification via Genome-wide siRNA Screen.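 Note: robust z of the log signal after scaling to non-targeting control siRNA wells of the plate.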 The conditions noted are these: RAW264.7 macrophages, IL-1a HTRF, actives lie on both sides, screened at 100 nM (by protocol), cells primed 5 h with Pam3CSK4 first. The gist of the method:
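Cells (RAW264.7, 1×10^4 per well) were transfected with siRNA at 100 nM and cultured 48h at 37 degrees C. Pam3CSK4 was added for 5 hours; LipidA transfection followed for 24 hour. IL-1a was then measured by HTRF.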
(TR-FRET usually uses a lanthanide donor and a delayed reading to cut background.)
For the sequence CGUGUUCUAUGAUGGUAAUTT against Selenoo, the z-score was -0.197. Regarding GCAAUACUUAUCCAUUGCGTT against Msx3, the z-score is -0.42.

GGCUAACUCCUUAAAACCUTT against Aldh18a1: the z-score was -0.372. Under AAUUCUGGACGAGGAGCAUTT against Abcc5 stands 3.22 (active); under GGAAAGAUUCAAAGAACCUTT against Rpia, 1.45. Under CGUGUAACACACGAUUAGATT against Myot stands 0.587. To GCUGUUACCUUGACGAAUATT against Tsc2 belongs 1.32; to GGUGGUCCAGAAUUUUGCATT against Cotl1, 0.386; to CCUAGUGUGUGCUUUUCGGTT against Akr7a5, -0.502. GGUUAUCCAACCUAGAAUATT against Tmlhe: the z-score was 0.74. To GGAGAAAGUCUUUGUGAACTT against Lipc belongs -1.1.

As to GGUCCUGGACUUCAUGCUATT against Galnt6, the z-score is 2.75 (active). To GCGCGAUUCAGAGGUUUCATT against Raver2 belongs 0.238. To GGAGAAGGAUAGAGAUGGUTT against Phf5a belongs -1.84; to GGAUGAACACUGUUACAAATT against Tusc3, 0.352; to GCUCUCUCUCAUUGAUCUCTT against Olfr697, -1.63. On to GGCAGACCCAUAAUUAAUCTT against Arsk, for which the z-score was -0.567.

Regarding GGCUUACAAUGUGAUUUACTT against Cd7, the z-score is 1.92. Under GCAUGAUAUCAGUGGCAAGTT against Itga11 stands -2.41 (active).

As to GCGUGAACCGUUUGAUGAGTT against 9030612E09Rik, the z-score is 1.04. On to GGGACUUAAGUGAAGUUCATT against Ogfod2, for which the z-score is 0.232. To GCUCUUCCGCACUUUCAUUTT against H2al1m belongs 1.37. To GGUUUAAGCUUUUUGUGGATT against D130079A08Rik belongs 0.0133. Under GGAUCUUAAGUCCUAACAUTT against Tacc3 stands -2.37 (active). With GGUGAUGCGCCUGAAGGAUTT against Ntng2, the z-score was -0.668. To GCGAUACCAGGGACUACAUTT against Zfp692 belongs 1.75; to GGACUGUGAUCAGGUUUGUTT against Elk3, 0.695. Under GGAGAAAUGAAGGUAUACATT against Cert1 stands -1.12. With GGAUCUUAAGAAGUUCCAATT against Chchd6, the z-score was -0.104. To GCCACUGUUGUGUAAACUATT against Rap2a belongs 2.01 (active); to GGUGAAAAGAUCAGAAUACTT against Fahd1, -1.03; to GGUCAGGCUGAGGAAUUCATT against Cyp2s1, -0.562. To GGUCAAAGAGUUCUGUGAATT against Ppp2r1a belongs -0.79; to GGUUCUAAUAAAAAUCGGUTT against Pcdhb1, 0.659; to GGAACACAUUGGGUAUGCCTT against Sac3d1, -0.575. To GGCCAUGGAGAACAUAUGCTT against Trpm8 belongs -2.09 (active); to GUUGACUGUACCCGAUACATT against Mxd3, -0.0552; to GGCCUAUAAUUUCUUUACGTT against Cc2d2a, -0.823.

Consider GGAACUUAAGACUUUCAAGTT against Abcf2, for which the z-score is 0.904. Under CGUGGAUAAAGAUAACCCGTT against Znrd2 stands -0.117; under GCAGUACCGAGCAGCAGAATT against Acad10, -2.41 (active).

As to CGAGAAAAACGAUUUACUGTT against Orai2, the z-score is -0.527.

Regarding GCAGAUAUUUUUGUAAGCATT against Csmd1, the z-score was -0.644. For GGUAUCAGGUACCAACGACTT against Cpne6, the z-score was 0.768.

On to CCAAACCAGUGGAGUCCAUTT against Slc7a14, for which the z-score is -2.26 (active). Consider “GCAAUGUCGCCAAACGUAATT against Ikzf1”, for which the z-score is 0.457. For GCUGUUAAAACUCUCGUUATT against Pdk3, the z-score is 2.02 (active). To CCCUCAAAGUCAUUUCAAATT against Cfap43 belongs -1.61; to GGACUAUUGUCUCAUUUGATT against Olfr1189, 1.04; to GGAAGAGUUGGAAAUUUACTT against Gdpd3, -0.166.

As to CCUUGGGAAUUACCCAGAGTT against Cage1, the z-score is -0.565. CCAGUGAUCAGUUUUAACGTT against Adamts20: the z-score is 0.184. To GGGCUAUGUACCCUAUAAUTT against Eps8l1 belongs -1.37; to GGAAAACCUACCGAAGUUATT against Irf3, 2.79 (active); to GGAGAAACUUCUUUAAAGCTT against 5830427D03Rik, 0.573. Regarding GCCCUUAAUUGAACAAAUATT against Otud7b, the z-score is 0.0529. Turning to GGAAGCACAUAGAAGCCAATT against Defb11, the z-score was -0.504.

As for GGGCGACUUAUUUUUUGUUTT against Zfp111, the z-score is 0.333.

For the sequence CCCUAGGUCAUAGCUUGACTT against Crtc1, the z-score is 1.58. To GGAGGUCAAAGUAAACUGGTT against Tial1 belongs 2.2 (active). Under CCAAAGAGCGCAUGGCUCATT against Epn2 stands -0.782; under GCAUCAAUUCCCAAACCUUTT against Selenov, -0.0263; under GGCAGCUGAAAGAAGAUCUTT against Dffa, 3.21 (active).

GGGAAUCCUAGACAUGCUGTT against Nphp4: the z-score was -1.91. Regarding GGUAAUGCUGUGGAGUCUUTT against Wdr53, the z-score is -2.59 (active). Under GGGCUCUUGCCAGAAAACGTT against Rsph3a stands -0.524. To GGAUGAAGAUGGAGAUCUUTT against Tfg belongs 2.14 (active); to GGCUGUGAAGAACUGGCAGTT against Rnaseh2a, 1.85; to GCGGUAUCCUAGCUGUGAATT against Brsk1, -0.0667.

For CCGUUUCAUUUCAGGGAGGTT against Phf1, the z-score was 0.307. To GGACAACCAAGGAAGAAACTT against Fam205c belongs 0.816.

Turning to GGCUCACAGGACCUAUUUCTT against Col6a6, the z-score was -3.15 (active). To GGGCAAGAGAGUAGAACUGTT against Ambra1 belongs 0.383; to GGAGUUGCAUCACUUGCUCTT against BC016579, 0.441; to GCGGUGUGCUGGAUAAUUCTT against Vit, -1.63. With GGGUUUGACUGUACAGUACTT against Adamts4, the z-score is -1.29. To GCACUUCAAUCCAGUGUCUTT against Pdgfd belongs -1.27; to GGGUCCAGUAUCCAUCAAATT against Sf3a1, -2.7 (active). For the sequence CCUCGUUAUCCUCAUGGGATT against Alppl2, the z-score is 0.649. Under GCAAUAAUGGCAAUUACGGTT against Slc35f4 stands 1.13. As to GGUCUUCUCCAAGAUCUUCTT against Cyp26b1, the z-score is 1.03.

For the sequence GGUAGUUAAUCAGUGUAAATT against Rps6kb1, the z-score is 1.1.

As to GGAACAAUGCUCAAUUUUUTT against Rfc1, the z-score is 1.63. To GGAGAUCUCCUCAGCCACATT against Gemin4 belongs -2.14 (active); to GCUUCUUGAAAGUACAUUGTT against Nae1, 0.386. To GGAAGUAGCCCAGAAGUGUTT against Rad51d belongs -0.337. Turning to GGCUAUGACAAUGCCUACATT against Maged2, the z-score was 0.00495.

Turning to GGGUUGGUAUAGCUUUCAGTT against Zfp619, the z-score is -0.948. Under GCUGCACAAGUGAUAUCCGTT against Trim26 stands 0.397; under CCUGACAGUACCAAAAAAUTT against Pax4, -0.599. For GCACAGGUCUAAUUCGUCUTT against Grik1, the z-score is -2.78 (active).

Consider CCGUCAUCCGAGCAAUCAGTT against Kcnq5, for which the z-score was -0.248. On to CCUGUCGUUCCUCCUUACATT against Sec11a, for which the z-score was -1.29. To GCUAAGUACGUUCAUGGCATT against Gba belongs 0.571; to GGAAAAGCUACCUGUGUCATT against Tril, -1.88; to GGUUCCAUAGCAGACAAAATT against Mrpl24, 0.513.

On to GGCCAUUUAUCCAUGGUUGTT against Zdhhc17, for which the z-score is 0.954. To GGAAGACCUUCAGAGAGAATT against Ell2 belongs 4.25 (active); to GGUAGAUGAACUUUAAAGATT against Syt13, -0.846. To GGAGGGACACAGAGAUUACTT against Auh belongs 5.05 (active); to GCCCAAUAGAAGCUGGAUGTT against Tex29, -1.99. To GCUUAUAAGAGUCUAUCUUTT against Stam belongs -0.217. For GGUUGAACUCAAAGUAAAGTT against Preb, the z-score is -1.18.

On to GCUAAUCACCAAAGCUGAGTT against Larp7, for which the z-score is 0.546.

For the sequence GCUGGGAUAUGAAAUCUAUTT against Gprc6a, the z-score is 2.74 (active).

GGUAUUUGUAAAUUUGAGGTT against Atl1: the z-score is 0.309. With GGGCAUCAUGAAACUAUGUTT against Kbtbd4, the z-score is -2.59 (active). On to GGACAAUGAGAUUCUUCUCTT against Mptx1, for which the z-score was -1.58.

These data come from PubChem BioAssay AID1508600 (Functional Genomics Laboratory (NCATS/FGL), 2020).
